For 39 compounds, percent response vs DMSO results are on record in PubChem BioAssay AID504334 (NMMLSC, 2011).

“And” between values parts separate entries of the source, which are not always exact repeats. Equal values may be shown once. A number with no mark means an inactive call. The source made the active and inactive calls.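 The calls were made as follows: active = response relative to DMSO over 150%; inconclusive = yeast strain with under 70 recorded events; inactive = the rest.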

The assay in a line: yeast AGP1-GFP fluorescence change, single-dose confirmation – cell-based, flow cytometry, S. cerevisiae, cherry pick set 3 (AID 504334).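 Also: median GFP fluorescence per well by flow cytometry over the all cells gate; ratio of sample to mean DMSO control signal so DMSO = 100% not 0%.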 The note with it: S. cerevisiae AGP1-GFP strain, 3 h, at 10 µM, hits give high values. (A flow cytometer gives signals particle by particle.)
`Oc1c(I)cc(Cl)c2cccnc12`: the percent response vs DMSO is 100%.

In the case of `NC(=O)c1ccnc2c(O)cccc12`, the percent response vs DMSO was 100%.

For the compound `CCc1c(C)nc2c(OC)cccc2c1Cl`, the percent response vs DMSO was 99.4%.

Turning to `COC(=O)COc1c(Cl)cc(Cl)c2ccc(C)nc12`, the percent response vs DMSO is 105%.

As for `COc1ccccc1-c1cc(C(F)(F)F)nc(S(C)(=O)=O)n1`, the percent response vs DMSO was 130%.

For `COc1ccc(N/C(C)=C/C(=O)c2ccccc2)cc1`, the percent response vs DMSO was 98.4%.

As to `CC(=O)Nc1ccc(-c2nc3cc(Cl)ccc3o2)cc1`, the percent response vs DMSO is 96.1%.

`COc1cccc(N/C=C/C(=O)c2ccc(C)cc2)c1`: the percent response vs DMSO is 99.8%.

For the compound `CC1=CN2C(=N)/C(=C/c3ccco3)C(=O)N=C2S1`, the percent response vs DMSO was 97.1%.

Take `CCOC(=O)CS(=O)(=O)c1nc(-c2ccccc2)cc(C(F)(F)F)n1`: the percent response vs DMSO is 122%.

Turning to `CC1=NNC(=O)/C1=C\c1cn(-c2ccccc2)nc1-c1ccc(F)cc1`, the percent response vs DMSO was 108%.

Take `COc1ccc(OC)c(N/C(C)=C/C(=O)c2ccccc2)c1`: the percent response vs DMSO is 99.8%.

As for `COc1cccc2c(O)cc(=O)n(C)c12`, the percent response vs DMSO was 99.1%.

For the compound `Cc1nc2c(O)cccc2cc1CO`, the percent response vs DMSO was 99.1%.

`O=C(Nc1cccc(Cl)c1)ON=C1c2ccccc2-c2ccccc21`: the percent response vs DMSO was 99.1%.

For the compound `COc1ccc(-c2cc(C(F)(F)F)nc(S(C)(=O)=O)n2)cc1OC`, the percent response vs DMSO was 106% and 113%.

On to `CC(=O)Nc1ccc(-c2nc3ccccc3o2)cc1`, for which the percent response vs DMSO is 96.8%.

In the case of `CN(C)CCCNc1cc(O)c2ncccc2c1`, the percent response vs DMSO is 105%.

Turning to `CC(=O)CC(=O)Nc1ccc(C(N)=O)cc1`, the percent response vs DMSO was 100%.

Turning to `CC(=O)NC(C)c1cc(Cl)c2cccnc2c1O` (centres undefined), the percent response vs DMSO was 102%.

For `COc1ccccc1-c1cc(C(F)(F)F)nc(S(=O)(=O)CCCC(=O)NC(C)C)n1`, the percent response vs DMSO was 104% and 99.8%.

With `CCN(CC)C(=O)Oc1ccnc2cc(Cl)ccc12`, the percent response vs DMSO was 108%.

Turning to `CC1=CN2C(=N)/C(=C/c3ccc([N+](=O)[O-])o3)C(=O)N=C2S1`, the percent response vs DMSO was 569% (active).

As for `Cc1cccc(N/C=C/C(=O)c2ccc(Cl)cc2)c1`, the percent response vs DMSO was 95.4%.

As to `CCC(C)Nc1nc(N)c([N+](=O)[O-])c(Nc2ccccc2OC)n1` (centres undefined), the percent response vs DMSO was 104%.

Regarding `COc1ccccc1Nc1nc(NCCCN(C)C)nc(N)c1[N+](=O)[O-]`, the percent response vs DMSO was 102%.

As for `O=C(O)c1ccc(C=NNC(=O)c2cccc3ccccc23)cc1`, the percent response vs DMSO was 107%.

As for `N#Cc1c(N)nc(N)nc1Nc1ccc(Br)cc1`, the percent response vs DMSO was 98.4%.

For `O=C(N/N=C/c1ccccc1)c1cccc2ccccc12`, the percent response vs DMSO is 101%.

Regarding `O=C(Nc1ccccc1)ON=C1c2ccccc2-c2ccccc21`, the percent response vs DMSO is 97.8%.

As to `COc1cccc(N/C=C/C(=O)c2ccc(Cl)cc2)c1`, the percent response vs DMSO is 93.8%.

Consider `C=CCNc1ncnc2ccccc12`, for which the percent response vs DMSO is 102%.

With `CCCOCc1ccc(O)c2ncccc12`, the percent response vs DMSO is 99.8%.

Take `O=C(Nc1cccc2ccccc12)ON=C1CCCCC1`: the percent response vs DMSO was 99.8%.

As for `Nc1c(C(=O)O)ccc2c1C(=O)c1ccccc1C2=O`, the percent response vs DMSO was 114%.

As for `COc1cccc(OCc2cc(C(=O)N3CCN(C)C(c4ccccc4)C3)no2)c1` (centres undefined), the percent response vs DMSO is 101%.

For the compound `Oc1c(Cl)cc(Cl)c2cccnc12`, the percent response vs DMSO was 98.8%.

Take `CS(=O)(=O)c1nc(-c2ccc(F)cc2)cc(C(F)(F)F)n1`: the percent response vs DMSO is 114%.

Take `CC(=O)Nn1cnc2c(c1=O)C1(CCCCC1)Cc1ccccc1-2`: the percent response vs DMSO was 104%.
